CYP2C19 act: cytochrome P450 2C19 (human) activation; P33261; recombinant CYP2C19, luciferin-H EGE luminescence; active compounds read high; 0 = fully inhibited enzyme, 1 = untreated enzyme; activation factor at 5 µM; 96,000 tested, under 10 active;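 active means activation factor of at least 2 at 5 µM in the primary screen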;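 further: 0 = wells with 2.5 mM tranylcypromine and 1 = vehicle-only wells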
CYP2C9 activ: CYP2C9 (human) activation; recombinant CYP2C9, luciferin-H conversion, luminescence; active compounds read high; factor 1 = untreated enzyme, 0 = blocked; actives 1.4% (n = 96,000); activation factor at 5 µM; P11712; AID 1024;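 active means activation factor of 2 or more for CYP2C9 at a 5 µM dose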;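 further: 0 = sulfaphenazole-blocked wells and 1 = vehicle-only wells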
Target sequence (P11712 whole entry, looked up): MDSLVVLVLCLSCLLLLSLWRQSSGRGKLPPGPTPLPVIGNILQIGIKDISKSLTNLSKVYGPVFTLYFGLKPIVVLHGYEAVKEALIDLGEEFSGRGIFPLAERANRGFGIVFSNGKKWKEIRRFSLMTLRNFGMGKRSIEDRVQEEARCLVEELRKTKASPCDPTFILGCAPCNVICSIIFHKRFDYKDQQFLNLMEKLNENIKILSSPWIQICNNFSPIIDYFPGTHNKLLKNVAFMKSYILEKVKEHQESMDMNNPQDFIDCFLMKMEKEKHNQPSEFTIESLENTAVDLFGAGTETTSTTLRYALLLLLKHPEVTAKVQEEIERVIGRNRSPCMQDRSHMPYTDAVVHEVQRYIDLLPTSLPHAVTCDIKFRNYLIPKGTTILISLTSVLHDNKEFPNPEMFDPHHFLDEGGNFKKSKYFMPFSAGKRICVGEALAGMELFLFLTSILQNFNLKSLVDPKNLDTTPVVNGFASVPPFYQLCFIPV
Cav3 T inh: blocks human Cav3.2 T-type calcium channel | O95180 | Cav3.2-expressing cells, Fluo-4 calcium fluorescence FDSS; active compounds read low | B-score at 10 µM | actives 4% (n = 100,000);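 active means single-dose well whose peak fluorescence ratio is a statistical outlier from its plate by either plate-standardised score or position-corrected B-score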
CYP2C19 inh: blocks human cytochrome P450 2C19 | P33261 | CYP2C19 Supersomes, luciferin-H EGE luminescence, 30 min | inhibition, % at 5 µM | actives 21% (n = 96,000) | AID 778;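 active means CYP2C19 inhibition above a set limit at 5 µM in the primary screen, cut at about 50% in these data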;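 further: plate controls were negative control wells for no effect and 2.5 mM tranylcypromine positive control for full effect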
CYP2C9 inhib: human CYP2C9 inhibition; AID 777; actives 20% (n = 96,000); inhibition, % at 5 µM; P11712; CYP2C9 Supersomes, luciferin-H conversion, luminescence;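 active means blocking of liver enzyme CYP2C9 beyond about 50% at 5 µM, limit read from the data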
Numbers without * were called inactive. Most compounds without a hit are left out; they make up all but 27% or so of the library.

What do the screens show for `Cc1oc(-c2ccccc2F)nc1CS(=O)CC(=O)NCc1cccs1` (stereo unspecified)?
CYP2C19 act: 0.5; CYP2C9 activ: 0.4; Cav3 T inh: 0.11; CYP2C19 inh: 53*; CYP2C9 inhib: 63*

What do the screens show for `COCCSc1nc2c(c(=O)[nH]c(=O)n2C)n1CCC(C)C`?
CYP2C19 act: 1; CYP2C9 activ: 0.7; CYP2C19 inh: -5; CYP2C9 inhib: 33

Results for Cc1c(/C=C/C(=O)c2ccc(Cl)s2)cnn1C ?
Cav3 T inh: 0.48

Results for Cc1ccc(S(=O)(=O)C2(C(=O)N3CCCCC3C)CC2)cc1 (stereo unspecified) ?
CYP2C19 act: 0.3; CYP2C9 activ: 0.9; Cav3 T inh: -0.24; CYP2C19 inh: 72*; CYP2C9 inhib: 7

How did CC(C)C(=O)Nc1ccc(C(=O)NNC(=O)c2ccco2)cc1 do in these assays?
CYP2C19 act: 1; CYP2C9 activ: 1.1; Cav3 T inh: -0.068; CYP2C19 inh: 0; CYP2C9 inhib: -7

Results for CC1(C)NC(=O)N(CNc2cc(Cl)ccc2Cl)C1=O ?
CYP2C19 act: 0.1; CYP2C9 activ: 3.1*; Cav3 T inh: 1.6; CYP2C19 inh: 88*; CYP2C9 inhib: -206

What do the screens show for `CCC(C(=O)N1CCN(c2ccccn2)CC1)n1nc(C)n2c(cc3occc32)c1=O` (stereo unspecified)?
CYP2C19 act: 0.5; CYP2C9 activ: 0.1; Cav3 T inh: -0.53; CYP2C19 inh: 46; CYP2C9 inhib: 91*

What do the screens show for `C=CCSc1nc2c(cc1C#N)CCC2`?
CYP2C19 act: 0.6; CYP2C9 activ: 0.9; Cav3 T inh: -0.11; CYP2C19 inh: 40; CYP2C9 inhib: 9

What do the screens show for `CCOc1ccc(C2=C(C=Nc3c(C)n(C)n(-c4ccccc4)c3=O)C(c3ccc(F)cc3)c3ccccc3O2)cc1` (stereo unspecified)?
CYP2C19 act: 0.8; CYP2C9 activ: 0.4; Cav3 T inh: 0.0033; CYP2C19 inh: 18; CYP2C9 inhib: 58*

What do the screens show for `Cc1nnc(-c2cnn(C)c2N)n1Cc1ccccc1`?
CYP2C19 act: 0.9; CYP2C9 activ: 0.8; Cav3 T inh: -5.1*; CYP2C19 inh: 9; CYP2C9 inhib: 16

How did O=C1CC(NCc2ccncc2)C(=O)N1c1ccccc1 (stereo unspecified) do in these assays?
CYP2C19 act: 0.1; CYP2C9 activ: 0.1; Cav3 T inh: 0.23; CYP2C19 inh: 94*; CYP2C9 inhib: 91*

How did CC(C)CCN1CC(C(=O)NCc2ccccc2)CC1=O (stereo unspecified) do in these assays?
CYP2C19 act: 0.9; CYP2C9 activ: 1; Cav3 T inh: -5.3*; CYP2C19 inh: 11; CYP2C9 inhib: -3

What do the screens show for `O=C(c1ccco1)N1CCN(C(=O)c2ccccc2OC(=O)C23CC4CC(CC(C4)C2)C3)CC1`?
CYP2C19 act: 0.2; CYP2C9 activ: 0.3; Cav3 T inh: -3.2; CYP2C19 inh: 79*; CYP2C9 inhib: 65*

Results for COc1ccccc1OCCn1c(=O)sc2ccccc21 ?
CYP2C19 act: 0.3; CYP2C9 activ: 0.3; Cav3 T inh: -1.6; CYP2C19 inh: 68*; CYP2C9 inhib: 66*

What do the screens show for `O=C(Nc1ccncc1)c1ccc2c(c1)C(=O)N(C1CCCCC1)C2=O`?
CYP2C19 act: 0.2; CYP2C9 activ: 0.1; Cav3 T inh: 0.076; CYP2C19 inh: 76*; CYP2C9 inhib: 92*

Results for CC(C)C1(C)C(=O)N=C2c3ccccc3C(=O)N21 (stereo unspecified) ?
CYP2C19 act: 0.7; CYP2C9 activ: 1; Cav3 T inh: 0.045; CYP2C19 inh: 33; CYP2C9 inhib: 2

What do the screens show for `CCOC(=O)CC1C(=O)NCCN1Cc1cccc(OC)c1` (stereo unspecified)?
CYP2C19 act: 0.7; CYP2C9 activ: 0.2; CYP2C19 inh: 35; CYP2C9 inhib: 75*

How did COc1cc(S(=O)(=O)N2CCC(O)(c3cccc(C(F)(F)F)c3)CC2)ccc1-n1cnnn1 do in these assays?
CYP2C19 act: 0.7; CYP2C9 activ: 0.4; Cav3 T inh: -3.1; CYP2C19 inh: 32; CYP2C9 inhib: 64*

How did CC(C)=CCc1c(O)cc2c(=O)c3ccc(O)cc3oc2c1O do in these assays?
Cav3 T inh: 0.13

Results for CCN(CCO)C(=O)CC(c1ccccc1)c1cc(Br)ccc1O (stereo unspecified) ?
Cav3 T inh: -0.75

How did FCCCOc1ccc(-c2nccc(-c3ccc(Cl)cc3)n2)cc1 do in these assays?
CYP2C19 act: 0.9; CYP2C9 activ: 0.6; CYP2C19 inh: 10; CYP2C9 inhib: 44

What do the screens show for `CCn1c2ccccc2c2cc(NS(=O)(=O)c3ccc(C)cc3)ccc21`?
CYP2C19 act: 0.5; CYP2C9 activ: 0.1; Cav3 T inh: -0.74; CYP2C19 inh: 54*; CYP2C9 inhib: 86*

Results for Cc1cccc(C)c1NC(=O)C(c1ccccc1)N1CCOCC1 (stereo unspecified) ?
Cav3 T inh: 0.31

How did Brc1ccc(OCc2nc(-c3ccccn3)n[nH]2)cc1 do in these assays?
CYP2C19 act: 0.3; CYP2C9 activ: 0.4; Cav3 T inh: 0.025; CYP2C19 inh: 71*; CYP2C9 inhib: 62*

How did CC1=C(C(=O)Nc2ccc(Cl)cc2)C(c2ccncc2)C(C#N)=C(SCC(N)=O)N1 (stereo unspecified) do in these assays?
CYP2C19 act: 0.6; CYP2C9 activ: 0.4; Cav3 T inh: 1.8; CYP2C19 inh: 37; CYP2C9 inhib: 65*

Results for C=C(C)Cn1c(SCC(=O)O)nnc1-c1ccccc1 ?
CYP2C19 act: 1; CYP2C9 activ: 0.9; Cav3 T inh: 0.54; CYP2C19 inh: -1; CYP2C9 inhib: 15

What do the screens show for `CC(C(=O)O)N1C(=O)CSc2ncccc21` (stereo unspecified)?
CYP2C19 act: 1; CYP2C9 activ: 1; Cav3 T inh: 0.66; CYP2C19 inh: -4; CYP2C9 inhib: -3

How did O=c1c(-c2nc3ccccc3s2)cccn1Cc1ccc(Cl)c(Cl)c1 do in these assays?
CYP2C19 act: 1.1; CYP2C9 activ: 0.3; CYP2C19 inh: -13; CYP2C9 inhib: 74*

What do the screens show for `CC(=O)C(N=Nc1ccccc1)(Sc1nnc(-c2ccccc2)n1-c1ccccc1)C(C)=O`?
Cav3 T inh: -4.4*

Results for O=C(Nn1cnnc1)c1cc(-c2ccccn2)nc2ccccc12 ?
CYP2C19 act: 1; CYP2C9 activ: 0.6; Cav3 T inh: -1.4; CYP2C19 inh: 2; CYP2C9 inhib: 38

Results for Cc1ccc(S(=O)(=O)NC(CC(=O)N2CCc3ccccc32)c2ccco2)cc1 (stereo unspecified) ?
CYP2C19 act: 0.7; CYP2C9 activ: 0.6; CYP2C19 inh: 33; CYP2C9 inhib: 40

What do the screens show for `CCOC(=O)CN1C(=O)C(O)=C(C(C)=O)C1c1ccc(F)cc1` (stereo unspecified)?
CYP2C19 act: 0.9; CYP2C9 activ: 0.9; Cav3 T inh: -0.11; CYP2C19 inh: 5; CYP2C9 inhib: 11

Results for COc1ccc(CCNS(=O)(=O)c2cccc(C(=O)O)c2)cc1OC ?
CYP2C19 act: 0.9; CYP2C9 activ: 0.9; Cav3 T inh: -0.0013; CYP2C19 inh: 6; CYP2C9 inhib: 10

What do the screens show for `Cc1cc(=O)[nH]c(Sc2c(-c3ccccc3)c3ccccc3[nH]c2=O)n1`?
CYP2C19 act: 0.8; CYP2C9 activ: 0.9; Cav3 T inh: -0.45; CYP2C19 inh: 23; CYP2C9 inhib: 6
